Paper PMC7862700, “An all-to-all approach to the identification of sequence-specific readers for epigenetic DNA modifications on cytosine”

Legend:
Assay in all cases: DAPPL (digital affinity profiling via proximity ligation, sequencing); 10 mM Tris-HCl pH 7.5, 50 mM NaCl, 1 mM DTT, 4% glycerol, room temperature, 30 min; GST-TFs on glutathione beads, 16-mer random dsDNA library, 0.1% formaldehyde crosslink after washing; high values mean tight binding
Conditions in all cases: protein: recombinant; tags: N-terminal GST; dsDNA, one strand shown
FLI1 = target: T1, FLI1 (Homo sapiens, UniProt Q01543 1-452)
T1 sequence: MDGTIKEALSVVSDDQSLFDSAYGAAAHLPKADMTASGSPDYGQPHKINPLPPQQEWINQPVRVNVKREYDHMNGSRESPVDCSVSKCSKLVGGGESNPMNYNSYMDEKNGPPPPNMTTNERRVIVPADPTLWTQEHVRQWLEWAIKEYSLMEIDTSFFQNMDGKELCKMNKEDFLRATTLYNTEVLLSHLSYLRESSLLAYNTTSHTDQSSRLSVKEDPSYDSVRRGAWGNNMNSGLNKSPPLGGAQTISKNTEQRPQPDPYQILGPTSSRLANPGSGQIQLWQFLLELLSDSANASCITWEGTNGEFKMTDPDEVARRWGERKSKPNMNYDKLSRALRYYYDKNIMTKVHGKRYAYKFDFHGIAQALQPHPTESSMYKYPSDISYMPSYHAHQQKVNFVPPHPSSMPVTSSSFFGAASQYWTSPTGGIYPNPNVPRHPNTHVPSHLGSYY
Procedure, shortened: (§1)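 In yeast, human transcription factors were expressed with a GST fusion, then pulled down on glutathione beads and given DNA barcodes. Pooled with a tag-only sample, they were exposed to 200 nmole of a 16-mer random double-stranded DNA library (Tris/NaCl/DTT/glycerol buffer, room temperature, 30 min), washed, crosslinked with 0.1% formaldehyde, proximity-ligated using BsaI/T4 ligase for 1 h at 37 °C, PCR-amplified and read on an Illumina NextSeq500. Each hexamer's frequency of reads for a factor, divided by the matching frequency for the tag-only sample, gives the binding signal.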

ELK1 = target: T2, ELK1 (Homo sapiens, UniProt P19419 1-428)
T2 sequence: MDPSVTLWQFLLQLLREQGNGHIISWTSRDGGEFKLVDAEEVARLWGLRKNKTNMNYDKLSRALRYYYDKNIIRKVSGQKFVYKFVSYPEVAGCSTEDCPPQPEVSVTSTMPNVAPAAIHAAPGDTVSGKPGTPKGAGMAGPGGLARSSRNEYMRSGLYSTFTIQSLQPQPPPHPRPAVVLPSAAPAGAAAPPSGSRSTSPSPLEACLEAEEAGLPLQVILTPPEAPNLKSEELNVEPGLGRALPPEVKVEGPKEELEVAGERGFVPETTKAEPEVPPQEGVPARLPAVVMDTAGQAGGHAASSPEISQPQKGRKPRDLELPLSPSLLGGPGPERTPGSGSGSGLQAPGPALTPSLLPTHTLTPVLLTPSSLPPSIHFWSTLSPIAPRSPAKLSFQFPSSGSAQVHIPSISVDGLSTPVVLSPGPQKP
Procedure, shortened: as §1

GABPA = target: T3, GABPA (Homo sapiens, UniProt Q06546 1-454)
T3 sequence: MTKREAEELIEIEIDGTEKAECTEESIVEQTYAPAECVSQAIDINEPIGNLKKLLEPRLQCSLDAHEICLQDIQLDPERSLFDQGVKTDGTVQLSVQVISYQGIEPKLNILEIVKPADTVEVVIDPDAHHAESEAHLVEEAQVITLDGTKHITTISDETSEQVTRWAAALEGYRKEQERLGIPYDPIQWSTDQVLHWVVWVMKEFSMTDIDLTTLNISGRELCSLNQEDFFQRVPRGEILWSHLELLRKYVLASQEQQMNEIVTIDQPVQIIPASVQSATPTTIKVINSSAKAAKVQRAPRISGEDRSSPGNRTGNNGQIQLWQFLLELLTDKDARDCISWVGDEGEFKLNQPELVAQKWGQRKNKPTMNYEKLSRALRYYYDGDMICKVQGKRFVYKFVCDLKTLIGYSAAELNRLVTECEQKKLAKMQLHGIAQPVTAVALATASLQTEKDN
Procedure, shortened: as §1

ERG = target: T4, ERG (Homo sapiens, UniProt P11308 1-479)
T4 sequence: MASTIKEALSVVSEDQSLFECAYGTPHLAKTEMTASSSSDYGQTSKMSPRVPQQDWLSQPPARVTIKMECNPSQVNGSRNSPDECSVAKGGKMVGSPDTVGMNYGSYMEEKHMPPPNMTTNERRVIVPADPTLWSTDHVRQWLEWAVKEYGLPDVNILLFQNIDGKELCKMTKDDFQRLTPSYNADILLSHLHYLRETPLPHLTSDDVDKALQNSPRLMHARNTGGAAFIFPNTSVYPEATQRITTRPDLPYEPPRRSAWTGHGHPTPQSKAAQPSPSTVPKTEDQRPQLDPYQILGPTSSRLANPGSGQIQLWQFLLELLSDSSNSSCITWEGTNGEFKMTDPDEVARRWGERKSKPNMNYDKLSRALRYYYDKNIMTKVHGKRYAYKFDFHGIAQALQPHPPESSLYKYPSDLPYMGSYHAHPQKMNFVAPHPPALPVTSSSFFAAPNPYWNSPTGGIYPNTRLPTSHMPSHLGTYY
Procedure, shortened: as §1

ELF1 = ELF1 (Homo sapiens, UniProt P32519 1-619)
Procedure, shortened: as §1

EHF = target: T5, EHF (Homo sapiens, UniProt Q9NZC4 1-300)
T5 sequence: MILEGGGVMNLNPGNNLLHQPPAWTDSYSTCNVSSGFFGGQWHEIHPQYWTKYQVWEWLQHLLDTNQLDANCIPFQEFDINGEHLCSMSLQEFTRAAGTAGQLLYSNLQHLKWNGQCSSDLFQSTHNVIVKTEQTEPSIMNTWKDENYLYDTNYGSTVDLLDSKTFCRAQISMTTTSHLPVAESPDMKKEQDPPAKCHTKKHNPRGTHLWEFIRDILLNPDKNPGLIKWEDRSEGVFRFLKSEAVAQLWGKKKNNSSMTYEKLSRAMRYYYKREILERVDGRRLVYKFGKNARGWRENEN
Procedure, shortened: as §1

SPI1 = SPI1 (Homo sapiens, UniProt P17947 1-270)
Procedure, shortened: as §1

SPIB = SPIB (Homo sapiens, UniProt Q01892 1-262)
Procedure, shortened: as §1

ELK3 = target: T6, ELK3 (Homo sapiens, UniProt P41970 1-407)
T6 sequence: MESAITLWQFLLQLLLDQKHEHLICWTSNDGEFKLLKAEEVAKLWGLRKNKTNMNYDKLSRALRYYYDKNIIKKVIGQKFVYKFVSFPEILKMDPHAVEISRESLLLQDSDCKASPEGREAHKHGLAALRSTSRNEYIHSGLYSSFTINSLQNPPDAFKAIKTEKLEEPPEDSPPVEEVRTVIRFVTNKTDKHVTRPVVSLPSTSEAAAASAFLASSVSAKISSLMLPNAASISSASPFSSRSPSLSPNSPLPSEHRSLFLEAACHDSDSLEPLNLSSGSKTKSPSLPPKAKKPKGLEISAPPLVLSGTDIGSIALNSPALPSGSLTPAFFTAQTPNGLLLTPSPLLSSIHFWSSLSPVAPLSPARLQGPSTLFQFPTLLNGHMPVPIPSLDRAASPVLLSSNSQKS
Procedure, shortened: as §1

Sequence of ELF1 (P32519 whole entry): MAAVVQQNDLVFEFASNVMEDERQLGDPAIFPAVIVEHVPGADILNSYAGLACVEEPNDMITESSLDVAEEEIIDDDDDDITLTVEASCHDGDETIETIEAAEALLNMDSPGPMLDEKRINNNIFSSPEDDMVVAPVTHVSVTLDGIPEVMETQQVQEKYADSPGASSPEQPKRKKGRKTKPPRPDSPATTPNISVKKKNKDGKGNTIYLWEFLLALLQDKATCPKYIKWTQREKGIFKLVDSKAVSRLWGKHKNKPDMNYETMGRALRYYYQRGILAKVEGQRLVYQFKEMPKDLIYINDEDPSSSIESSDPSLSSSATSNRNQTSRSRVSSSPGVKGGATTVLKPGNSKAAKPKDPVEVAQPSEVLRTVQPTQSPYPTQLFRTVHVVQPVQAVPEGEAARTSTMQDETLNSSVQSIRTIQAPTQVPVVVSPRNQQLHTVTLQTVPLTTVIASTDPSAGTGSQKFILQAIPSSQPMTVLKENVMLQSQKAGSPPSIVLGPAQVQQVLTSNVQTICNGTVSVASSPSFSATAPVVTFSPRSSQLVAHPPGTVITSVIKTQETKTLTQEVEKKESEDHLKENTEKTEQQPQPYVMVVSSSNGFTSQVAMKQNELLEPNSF
Sequence of SPIB (Q01892 whole entry): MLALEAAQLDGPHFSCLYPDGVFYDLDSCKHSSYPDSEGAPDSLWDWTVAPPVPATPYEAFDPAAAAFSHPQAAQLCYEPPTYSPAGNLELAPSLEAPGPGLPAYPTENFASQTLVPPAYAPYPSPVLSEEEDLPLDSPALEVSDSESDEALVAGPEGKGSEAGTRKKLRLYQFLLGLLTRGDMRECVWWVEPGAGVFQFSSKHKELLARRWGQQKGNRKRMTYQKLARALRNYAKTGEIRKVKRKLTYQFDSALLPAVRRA

AATATC
binding signal (FLI1): 1.53 fold enrichment (6-mer frequency, TF over GST control)
binding signal (ELK1): 1.55 fold enrichment (6-mer frequency, TF over GST control)
binding signal (GABPA): 1.66 fold enrichment (6-mer frequency, TF over GST control)
binding signal (ERG): 1.66 fold enrichment (6-mer frequency, TF over GST control)
binding signal (ELF1): 1.55 fold enrichment (6-mer frequency, TF over GST control)
binding signal (EHF): 1.44 fold enrichment (6-mer frequency, TF over GST control)
binding signal (SPI1): 1.51 fold enrichment (6-mer frequency, TF over GST control)
binding signal (SPIB): 1.52 fold enrichment (6-mer frequency, TF over GST control)
binding signal (ELK3): 1.49 fold enrichment (6-mer frequency, TF over GST control)
